A selection: hits, their analogues and other compounds. The true share with any hit is near 5%.
USP8 block: human USP8 deubiquitinase inhibition. P40818. purified USP8, Ub-rhodamine cleavage fluorescence, 30 min. inhibition, % at 20 µM. actives 4.2% (n = 47,000). AID 1645853
Target sequence (P40818 whole entry, looked up): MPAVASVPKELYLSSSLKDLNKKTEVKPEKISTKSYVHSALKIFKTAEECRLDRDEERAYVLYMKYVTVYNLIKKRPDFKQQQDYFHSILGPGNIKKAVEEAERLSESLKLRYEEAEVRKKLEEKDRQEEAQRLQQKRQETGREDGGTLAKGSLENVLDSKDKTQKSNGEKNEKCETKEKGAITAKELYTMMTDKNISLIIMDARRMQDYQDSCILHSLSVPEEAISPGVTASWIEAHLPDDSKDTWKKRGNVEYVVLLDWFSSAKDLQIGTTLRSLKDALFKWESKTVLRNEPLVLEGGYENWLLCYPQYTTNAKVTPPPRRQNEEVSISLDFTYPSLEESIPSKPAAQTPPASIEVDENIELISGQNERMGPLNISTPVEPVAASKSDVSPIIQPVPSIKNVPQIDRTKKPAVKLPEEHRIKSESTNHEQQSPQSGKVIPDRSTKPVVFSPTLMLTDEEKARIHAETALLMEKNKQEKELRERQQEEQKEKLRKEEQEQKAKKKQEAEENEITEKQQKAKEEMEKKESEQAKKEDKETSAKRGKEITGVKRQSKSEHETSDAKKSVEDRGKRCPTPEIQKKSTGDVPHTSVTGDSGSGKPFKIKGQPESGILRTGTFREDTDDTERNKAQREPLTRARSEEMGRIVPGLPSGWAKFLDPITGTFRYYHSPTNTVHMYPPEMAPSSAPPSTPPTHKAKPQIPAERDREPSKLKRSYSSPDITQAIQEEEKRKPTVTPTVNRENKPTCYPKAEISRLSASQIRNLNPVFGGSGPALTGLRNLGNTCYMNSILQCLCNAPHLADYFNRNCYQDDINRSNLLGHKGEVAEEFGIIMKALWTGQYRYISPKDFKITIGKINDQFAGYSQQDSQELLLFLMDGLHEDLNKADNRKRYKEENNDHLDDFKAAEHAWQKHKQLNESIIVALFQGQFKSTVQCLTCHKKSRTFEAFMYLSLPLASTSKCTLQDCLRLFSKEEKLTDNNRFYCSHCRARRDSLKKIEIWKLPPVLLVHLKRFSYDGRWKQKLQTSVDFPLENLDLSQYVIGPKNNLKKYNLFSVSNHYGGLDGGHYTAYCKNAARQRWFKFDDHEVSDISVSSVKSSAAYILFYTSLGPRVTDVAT
USP10 inh: inhibitors of human USP10 deubiquitinase | Q14694 | purified USP10, Ub-rhodamine fluorescence, 60 min | inhibition, % at 20 µM | actives 1.1% (n = 47,000) | AID 1645856
OTUD3 block: human OTUD3 deubiquitinase inhibition. Q5T2D3. purified OTUD3, Ub-rhodamine fluorescence, 2 h. inhibition, % at 25 µM. actives 0.7% (n = 47,000). AID 1645858
USP7 block: inhibitors of human USP7 deubiquitinase; purified USP7, Ub-rhodamine cleavage fluorescence; inhibition, % at 20 µM; actives 0.3% (n = 47,000)
UCHL1 inh: human UCHL1 deubiquitinase inhibition. P09936. purified UCHL1, Ub-rhodamine cleavage fluorescence. inhibition, % at 20 µM. actives 0.2% (n = 47,000)
Each line names hits and unclear results; the compound was inactive in the other large screens. Cut-off read from the data, not from the text of the source: active = inhibition above about 30%; inactive = the rest.

COc1ccc(NC(=O)Cn2c(=O)n(CCCC(=O)NC3CCCC3)c(=O)c3cc(Cl)ccc32)cc1	none
CC(C)NC(=O)COc1ccccc1-c1nnc(-c2ccccc2)o1	none
Cn1c(COc2cccc3cccnc23)nnc1SCC(=O)c1ccc(Cl)cc1Cl	USP8 block 58, USP10 inh 36
O=C(Nc1nc2c(s1)CCC2C(=O)Nc1ccc2c(c1)OCO2)c1ccccc1 (stereo not drawn)	USP8 block 38
Cc1ccccc1C(=O)NCc1csc(-c2ccccc2)n1	none
COc1c(C2CCCN2C(=O)c2ccn(C)c(=O)c2)c(C)nn1C (stereo not drawn)	none
COc1cc2c(cc1OC)CC(=O)N(Cc1ccc(Br)cc1)C=C2	none
Cc1ncc(CO)c2c1Oc1nc(-c3cccc(Cl)c3)nc(SCC(=O)N3CCCCC3)c1C2	USP8 block 50, USP10 inh 37, USP7 block 39
C[C@H]1O[C@@H](c2ccc3c(c2O)C(=O)c2ccc(C[C@@](C)(O)CC(=O)O)c(O)c2C3=O)C[C@@H](O)[C@@H]1O	none
O=C(Nc1ccc2c(c1)OCCO2)c1cccc2nc3ccccc3nc12	USP8 block 37, OTUD3 block 31
COC(=O)CCCNC(=O)C1c2ccccc2C(=O)N(Cc2ccccc2)C12CCCC2 (stereo not drawn)	USP8 block 45.2
COc1ccc(/C(C#N)=C\c2ccc3c(c2)OCO3)cc1	USP8 block 30
Cc1ccccc1NC(=O)C(Sc1ccc(NC(=O)c2ccccc2C(=O)O)cc1)c1ccccc1 (stereo not drawn)	none
CCC(=O)N1c2ccccc2NC2=C(C(=O)CC(c3cccc([N+](=O)[O-])c3)C2)C1c1ccco1 (stereo not drawn)	none
O=C(Nc1cccc(-c2noc(C3CCC3)n2)c1)C1CC(=O)N(c2ccccc2)C1 (stereo not drawn)	USP8 block 42
CCCCN1CCS(=O)(=O)c2c(Cl)c(F)nc(Oc3ccc(OC)cc3)c21	USP8 block 49.5
CC(Nc1ncc(-c2ccc(OC(F)(F)F)cc2)cn1)c1ccccc1 (stereo not drawn)	none
O=C(/C=C\c1ccc2c(c1)OCO2)Nc1c2c(nn1-c1ccc(Cl)cc1)CS(=O)(=O)C2	OTUD3 block 39
O=C(NCCc1nc2ccccc2n1CCCOc1ccccc1Cl)C1CCCCC1	USP8 block 74, USP10 inh 31, OTUD3 block 33
CN1CC[C@@H]2[C@H]1C(=O)NC[C@H](CCC(=O)N1CCN(c3ccccn3)CC1)N2C	USP8 block 71.6
COc1ccc(-c2nc(CNC(=O)c3ccccc3C)cs2)cc1	USP7 block 57.1
N#C/C(=C\c1cccc(Oc2ncccn2)c1)c1ccc2c(c1)OCO2	none
CCC(C(=O)Nc1cccc2nsnc12)c1ccccc1 (stereo not drawn)	USP8 block 37
CC(=O)c1ccc(S(=O)(=O)N2CCC3(CC2)NC(=O)c2ccccc2N3)cc1	USP8 block 33
COCCCNC(=O)C1c2ccccc2C(=O)N(Cc2ccccc2)C12CCCC2 (stereo not drawn)	none
COc1cc(Cl)cc(CNC(C)C(=O)O)c1O (stereo not drawn)	USP8 block 65.8
Cc1ccc2c(c1)C(=O)c1c(O)cccc1C2=O	none
COc1ccc(-c2nn(-c3ccccc3)cc2C(=O)Nc2ccc(N3CCOCC3)cc2)cc1	USP8 block 61
O=C(CSc1ccc(N2CCOCC2)nn1)Nc1ccc(Cl)cc1	none
Cc1ccc(C)c(CSc2cn(CC(=O)N3CCC(C)CC3)c3ccccc23)c1	none
CCn1c(=O)c(C(=O)Nc2ccc(Br)cc2)nc2ccccc21	none
CCn1c(=O)n(CC(=O)c2ccc(Cl)cc2)c2c(C(N)=O)nc(-c3ccco3)nc21	USP8 block 49.4, USP7 block 40.0
O=C(c1cc(-c2ccc(Cl)cc2)n[nH]1)N1CCN(c2ncccn2)CC1	none
COc1cccc(C(=O)Nc2ccc(SC(C(=O)Nc3ccccc3)c3ccccc3)cc2)c1 (stereo not drawn)	none
COc1ccc(S(=O)(=O)N2CCC(C(=O)Nc3ccc4c(c3)OCO4)CC2)cc1	none
CCC1(C)Cc2ccccc2-c2[nH]c(=O)n(-c3ccc(C)cc3)c(=O)c21 (stereo not drawn)	none
Cc1cnc(NC(=O)c2ccccc2-c2ccccc2)s1	none
O=C(Cn1nc2c3c4c(sc3ncn2c1=O)CCCCC4)Nc1ccc(Cl)cc1F	USP8 block 92
COc1cccc(-c2cccc3c(C4CN(C(=O)NC(C)C)CCO4)ncn23)c1 (stereo not drawn)	none
COc1ccc(NC(=O)Cn2c(=O)n(Cc3ccco3)c(=O)c3ccc(C(=O)NC4CCCC4)cc32)cc1	USP8 block 60, USP10 inh 49
COc1ccc(C(=O)Nc2sc3c(c2C(=O)NCc2cccnc2)CCCC3)cc1	OTUD3 block 40.2
O=C(c1cn2cc(Cl)ccc2n1)N1CCC(Cc2ccccc2)CC1	none
Cc1ccc(NC2c3ccccc3C(=O)N2Cc2ccco2)cc1F (stereo not drawn)	none
COc1ccc(NC(=O)CSC2=NC3(CCCCC3)Nc3ccccc32)cc1	none
O=S(=O)(c1ccccc1)N1CCC(Nc2cccnc2)C1 (stereo not drawn)	none
Cc1cc(-c2cn[nH]c2C2CC2)on1	none
CCCn1c(=O)n(CC(=O)c2ccc(Cl)cc2)c2c(C(N)=O)nc(-c3ccco3)nc21	none
COc1cc2c(cc1OC)CC(=O)N(Cc1c(F)cccc1Cl)C=C2	USP8 block 37
Cc1ccc(CNC(=O)C2CC(=O)N(c3cccc(-c4noc(C5CCC5)n4)c3)C2)cc1 (stereo not drawn)	none
Cc1cc2c(cc1C)NC(CC(=O)Nc1ccc(O)cc1)C(=O)N2 (stereo not drawn)	USP8 block 81
Cc1ccc(S(=O)(=O)c2cnc3ccc(F)cc3c2N2CCCCCC2)cc1	USP8 block 33
COc1ccc(S(=O)(=O)N2CCN(C(=O)c3cnc4ccccc4n3)CC2)cc1OC	USP8 block 61
CCC(CC)C(=O)N[C@@H]1CC[C@@H]2C[C@@H]1[C@@H](O)CO2	none
CCCn1c(-c2ccc(F)cc2)cn2c(-c3ccccc3)c(-c3ccccc3)nc12	USP8 block 68
NS(=O)(=O)c1ccc(CCNC(=O)COC(=O)c2cc(-c3ccc(Cl)cc3)nc3ccccc23)cc1	USP8 block 66
Cn1ncc(Cl)c1C(=O)Nc1ccc2nc(NC(=O)C3CCCCC3)sc2c1	USP8 block 58
O=C(O)c1cccc2[nH]c(-c3ccc(O)cc3)nc12	USP8 block 41
N#Cc1c(-c2cccs2)cc(-c2cccs2)[nH]c1=O	none
Cc1ccc(CNC(=O)CN2CCC3(CCC2=O)NC(=O)c2ccccc2O3)cc1 (stereo not drawn)	none
O=C(COC(=O)C(Cc1c[nH]c2ccccc12)NC(=O)c1ccccc1Cl)Nc1ccc([N+](=O)[O-])cc1C(F)(F)F (stereo not drawn)	USP8 block 57, USP10 inh 32
